This is a sample that favours compounds with a hit; in the whole collection about 7.3% have one here.
Tau fibril ThT: blocks human tau fibril formation measured by thioflavin T; recombinant tau K18 P301L, heparin-induced fibrillization, ThT fluorescence; Potency, µM (doses to about 57.4 µM), inactives show at the top dose activity, negative = inhibition, most hits filed as inhibitors; hit rate 2.1% among 270,000; AID 1460; further: nearly all actives have a fitted effect of over 55% in size
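ThT emission at 510 nm, taken 1 hr after adding 30 uM dye, quantifies aggregates formed when 20 uM heparin acts on human tau K18 P301L for 6 hr at 37 C.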
Tau fluor counter: counter-screen for tau fibril formation inhibitors; tau K18 P301L (four-repeat tau fragment) Alexa594 fluorescence, heparin fibrillization; AID 1463; Potency, µM (doses to about 57.7 µM), without a hit: top-dose activity change, negative = decrease; hit rate 0.93% among 280,000; further: nearly all actives have a fitted effect of over 55% in size
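Human K18 P301L tau (15 uM unlabeled plus 0.24 uM Alexa 594-labeled, final) in 100 mM sodium acetate pH 7 was mixed with compound and 20 uM heparin and incubated 6 hr at 37 C.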
Gal4-VP16 FLuc: Gal4-VP16 reporter inhibition counter-screen; Drosophila S2 Gal4-VP16 UAS-luciferase, luminescence, 20 h; Potency, µM (series often up to 53.6 µM), without a hit: at the top dose activity, negative = inhibition, actives largely listed as inhibitors; hit rate 3.5% among 310,000; AID 2546;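 further: Gal4-VP16 expression switched on by copper sulfate through the metallothionein promoter; nearly all actives have a fitted effect of over 50% in size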
Tau fibril FP: blocks human tau fibril formation measured by polarization | K18 P301L tau heparin fibrillization, Alexa594 FP, 6 h | Potency, µM (highest dose often 57.7 µM), for inactives: at the top dose activity, negative = inhibition, most hits filed as inhibitors | hit rate 0.39% among 280,000 | AID 1468; further: nearly all actives have a fitted effect of over 55% in size
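Recombinant K18 P301L […], labeled with Alexa 594 at 0.24 uM over 15 uM unlabeled; heparin inducer 20 uM final; 37 C, 6 hr; FP endpoint.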
RORgamma inh: inhibitors of mouse ROR gamma transcriptional activity; P51450; Drosophila S2 Gal4-RORgamma UAS-luciferase reporter, 20 h; Potency, µM (series often up to 53.6 µM), without a hit: at the top dose activity change, negative = inhibition, hits mostly inhibitors; hit rate 5.4% among 310,000; AID 2551; further: nearly all actives have a fitted effect of over 60% in size
Target sequence (P51450 whole entry, looked up, the tested form may be a part): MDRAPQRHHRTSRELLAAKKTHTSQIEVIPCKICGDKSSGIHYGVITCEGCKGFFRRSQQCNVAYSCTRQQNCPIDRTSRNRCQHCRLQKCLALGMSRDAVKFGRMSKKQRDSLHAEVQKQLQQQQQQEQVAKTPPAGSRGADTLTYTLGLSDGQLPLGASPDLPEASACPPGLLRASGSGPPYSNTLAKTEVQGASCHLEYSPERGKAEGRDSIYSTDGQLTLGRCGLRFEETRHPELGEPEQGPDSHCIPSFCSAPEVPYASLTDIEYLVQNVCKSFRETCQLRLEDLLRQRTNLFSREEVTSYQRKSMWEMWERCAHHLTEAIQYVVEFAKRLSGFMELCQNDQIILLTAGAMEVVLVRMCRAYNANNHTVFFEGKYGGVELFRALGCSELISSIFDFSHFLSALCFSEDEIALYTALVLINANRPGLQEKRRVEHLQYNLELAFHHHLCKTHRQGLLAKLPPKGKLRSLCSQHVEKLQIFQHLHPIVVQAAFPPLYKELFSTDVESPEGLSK
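Drosophila S2 cells stably expressing Gal4-DBD/mouse RORγ fusion under metallothionein promoter plus UAS-luciferase; compound 1 h, then 700 uM CuSO4 induction for 20 h at ambient temperature; inhibition read as reduced luminescence.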
Starred values were filed as active, the others as inactive; ? = inconclusive; nt = no result given; [ ] = another dose, or the depositor's remark. The call rests on the fitted dose curve; in most records, active means well fitted curve in the direction sought with a large enough effect; inconclusive means small, poorly fitted or top-dose-only effect, or another doubt; inactive means no such curve, though single readings can be large; an effect the other way counts as inactive or inconclusive. On the % scale 0 is the no-effect control and ±100 the full control effect; potency means the concentration at half of the fitted maximal effect.

SMILES	Tau fibril ThT	Tau fluor counter	Gal4-VP16 FLuc	Tau fibril FP	RORgamma inh
CC(=O)Nc1nc(N)n(-c2ccccc2)n1	0%	-4%	-5%	-6%	-1%
CCOc1ccc(NC(=O)Cn2nnc(C(=O)NCCc3ccccc3)c2N)cc1	0%	4%	nt	0%	nt
CCc1ccccc1NC1Nc2cc(C)nn2S1 (configuration not stated)	-8%	-9%	13µM*	3%	5.6µM*
CCn1nc(C)c(CN2CCC(n3nccc3NC(=O)Cc3ccccc3)CC2)c1C	nt	nt	-6%	nt	-21%
CCOC(=O)c1sc(NC(=O)c2ccc(Cl)s2)cc1C	-2%	-16%	?	-7%	?
NC(=O)N/N=C/c1cn(-c2ccccc2)nc1-c1cccs1	16%	-25%	1%	-12%	33%
COC(=O)c1c(-c2ccc(C)cc2)csc1NC(=S)NC(=O)c1cc(OC)cc(OC)c1	13%	6%	8.9µM*	?	2.8µM*
CCOc1ccc(NC(=S)N(CCOC)C(C)c2ccco2)cc1 (configuration not stated)	-11%	-13%	?	4%	8.9µM*
C(=C\c1ccccc1)/C=N/Nc1nncc(-c2ccccc2)n1	?	-7%	3.2µM*	-3%	2.2µM*
CCc1ccccc1NC(=O)c1nn(-c2ccc(C)cc2)c(=O)c2c1c1ccccc1n2C	1%	-1%	nt	-3%	nt
O=C(/C=C/c1ccc(-c2ccccc2[N+](=O)[O-])o1)c1ccc(F)cc1	?	-20%	4%	-3%	?
COc1ccc(C2C=C3CNS(=O)(=O)C3CC2OC(=O)c2cccc(C)c2)cc1 (configuration not stated)	nt	nt	-11%	nt	12%
COc1ccc(CNc2cc(-c3ccoc3)ncn2)c(OC)c1	nt	nt	-9%	nt	30%
COc1cc(C2NC(=O)c3c(sc4c3CCN(C)C4)N2)ccc1OC(=O)c1ccccc1 (configuration not stated)	13µM*	-14%	nt	-6%	nt
Cc1ccnc(Nc2nc(-c3c(C)nc4sccn34)cs2)c1	7.9µM*	14µM*[quencher]	?	7%	-82%
Cc1ccc(C(=O)NC(=S)NCC(=O)c2ccccc2)cc1	10%	-5%	?	-11%	?
COC1[C@@H](OC)C[C@H](C)[C@@H](OC)C2=CC(=O)C=C(NC(=O)/C(C)=C/C=C\[C@H](OC)[C@@H](OC(N)=O)/C(C)=C/[C@@H]1C)C2=O (some centres not stated)	nt	nt	-2%	nt	-41%
CCOC(=O)/C(=C/C=C1\Sc2cc(C)c(C)cc2N1CC)C(C)=O	10µM*	-28%	?	8%	-31%
Cc1ccc(C)c(Cn2c(=O)n(Cc3ccccc3)c(=O)c3c2c2cc(C)ccc2n3C)c1	18%	13%	nt	5%	nt
COc1ccc(C(=O)Nc2ccccc2N2CCOCC2)cc1[N+](=O)[O-]	9%	4%	-3%	-5%	-5%
COc1cc(CNCCc2ccccc2F)ccc1OCc1ccc(Cl)nc1	-18%	-18%	15%	-11%	-17%
COc1cc(/C=C2\SC(=O)N(c3ccc(Cl)cc3)C2=O)cc([N+](=O)[O-])c1O	18µM*	?	-3%	3%	8%
CCN1C=C(Cc2cccs2)C2=C(C1)C(c1cccs1)C(C#N)=C(N)O2 (configuration not stated)	22µM*	-23%	-2%	-9%	18%
COc1ccc(N2CCN(C(=O)Cc3ccc(Cl)cc3)CC2)cc1	nt	nt	0%	nt	33%
COCCCNC(=S)NC1CC2CCCC(C1)N2Cc1cccs1 (configuration not stated)	-1%	5%	-2%	-2%	10µM*
SMILES	Tau fibril ThT	Tau fluor counter	Gal4-VP16 FLuc	Tau fibril FP	RORgamma inh
O=C(Nc1ccc(F)cc1)c1cc(S(=O)(=O)Nc2ccc(F)cc2)cs1	-13%	?	-20%	?	?
CC(=O)c1ccc(N2CCN(C(=O)c3c(-c4ccccc4Cl)noc3C)CC2)cc1	nt	nt	11%	nt	1%
O=C(Nc1ccc(N2CCOCC2)cc1)c1cccc(-n2cnnc2)c1	nt	nt	1%	nt	-13%
CCC(=O)Oc1ccc(C/C(=N\O)c2ccc(O)cc2O)o1	?	?	?	-9%	2.2µM*
Cc1ccc(-n2c(C)cc(C(=O)COC(=O)c3ccc[nH]c3=O)c2C)cc1	5%	12%	nt	7%	11µM*
Cc1ccc(-c2ccc(C(=O)O)[nH]2)cc1	-9%	-3%	-23%	-1%	0%
COc1cccc(C(=O)NC(=S)Nc2ccc(N(C)C)cc2)c1	7.9µM*	?	?	5%	3.5µM*
COc1cccc(Cn2c(=O)c(C)nc3cnc(N4CCOCC4)nc32)c1	nt	nt	-8%	nt	-16%
